# Source: PubChem BioAssay AID2314 (National Center for Advancing Translational Sciences (NCATS), 2010)
# “And” between values parts separate entries of the source, which are not always exact repeats. Identical values can stand only once. Screen size: about 300,000 compounds; about 37,000 (12%) were called active. The list comes from a sample in which actives are over-represented; it also holds similar structures and randomly drawn compounds. Unmarked numbers belong to inactive results. No stated cut-off is given here; in the data, active means max response mostly above about 13% (no sharp cut-off); inactive means mostly below about 14%.
# Experiment: Cycloheximide Counterscreen for Small Molecule Inhibitors of Shiga Toxin; further: read at 38.3 µM for the half of the compounds with a filed dose; 0% is about no effect
# Details: cell reporter, cycloheximide protein synthesis inhibition counterscreen; hits give high values
row,Compound,max response
1,CC(C)(C)C1CCC(=NNC(=O)c2ccc(Br)o2)CC1 (centres undefined),35.2% (active)
2,CCn1cc(C(=O)NCc2ccc(OC)cc2OC)c(=O)c2ccc(C)nc21,-2.54%
3,Cc1c(C=O)c2ccccn2c1C(=O)c1ccncc1,-6.15%
4,CC(=O)Nc1ccc(S(=O)(=O)N2CCC(C(=O)NC3CC3)CC2)cc1,-6.68%
5,NS(=O)(=O)c1ccc(NC(=O)COC(=O)c2ccc(Cl)nc2)cc1,-4.06%
6,O=[N+]([O-])c1cccc(/C=N/Nc2ncc(Br)cn2)c1,29.2% (active)
7,Cc1ccc(C(=O)NC(=S)Nc2ccccc2C)cc1,43.9% (active)
8,NC(=O)C1CCN(C(=O)c2ccc3c(=O)n(Cc4cccc(Br)c4)c(=S)[nH]c3c2)CC1,-3.9%
9,CCOc1ccc2nc(N(CCN(C)C)C(=O)c3ccc4ccccc4c3)sc2c1,8.51%
10,Cc1ccc(NC(=O)NC2CCCCC2)cc1S(=O)(=O)N1CCOCC1,-2.12%
11,O=[N+]([O-])c1ccc(N/N=C/c2ccccc2)cc1,34.7% (active)
12,COc1ccc(NC(=O)Nc2ccc3nsnc3c2)cc1,49.2% (active)
13,O=C(NC(=O)c1cc(OCC(F)(F)F)ccc1OCC(F)(F)F)Nc1ccccc1,8.68% (active)
14,CN(Cc1nc2ccc(F)cc2[nH]1)Cc1nc(CC2CC2)no1,-0.7%
15,COc1ccc(/C(N)=N/OC(=O)Cc2ccccc2)cc1,46.9% (active)
16,Cc1ccc2[nH]cc(CCNC(=O)c3ccc([N+](=O)[O-])cc3)c2c1,0.0509%
17,CCOC(=O)C(=O)Nc1nc(-c2ccccc2)c(CC)s1,-3.08%
18,Cc1ccc2[nH]cc(CCCN3C(=O)c4ccccc4C3=O)c2c1,10.1% (active)
19,COc1ccc(CCN2C(=O)CC(N3CCC(C(N)=O)CC3)C2=O)cc1OC (centres undefined),3.18%
20,Cc1ccc(CNC(=O)CC2Sc3ccccc3NC2=O)cc1 (centres undefined),-1.23%

row,Compound,max response
1,CCOC(=O)c1c(-c2ccc(-c3ccccc3)cc2)csc1NC(=O)CCC(=O)O,-2.27%
2,CS(=O)(=O)N(CC(=O)N1CCN(Cc2ccccc2)CC1)c1ccc2c(c1)OCCO2,-2.95%
3,CCOC(=O)C1(Cc2cccc(OC)c2)CCCN(S(=O)(=O)c2cccnc2)C1 (centres undefined),-3.01%
4,Cc1c(OC(C)C(=O)N[C@@H](Cc2ccccc2)C(=O)O)ccc2c3c(c(=O)oc12)CCCC3 (some centres undefined),-2.81%
5,COCCOC(=O)C1=C(C)NC(=O)NC1c1cc2c(cc1Br)OCO2 (centres undefined),-5.73%
6,Cc1ccc(C)c(NS(=O)(=O)c2c(C)[nH]c(C)c2C(=O)N2CCCCC2)c1,-4.94%
7,COc1ccccc1CNC(=O)C1CCN(C(=O)[C@@H]2Cc3ccccc3CN2)CC1,2.06%
8,CCCCN1C(=O)C(C)=C(C)C1OCCc1ccc(OC)c(OC)c1 (centres undefined),-1.75%
9,O=C(O)CCC(=O)Nc1ccc(OCC2CCCO2)cc1 (centres undefined),-3.29%
10,CN(CCc1ccccn1)C(=O)c1ccc(OC2CCN(Cc3ccccn3)CC2)cc1,0.254%
11,CC(Oc1cccc(Cl)c1)C(=O)NC1CC(C)(C)NC(C)(C)C1 (centres undefined),-2.91%
12,OCCC(O)CO (centres undefined),-4.13% and -5.85% and -2.71%
13,O=C(COc1cccc(Cl)c1)NCc1ccccc1,7.99%
14,CSCCC(NS(=O)(=O)c1ccc2c(c1)oc(=O)n2C)C(=O)NC1CCCc2ccccc21 (centres undefined),7.75%
15,CSc1ccc(C#N)cc1NC(=O)c1ccc(Cl)cc1,6.79%
16,CCC(CC)C(=O)Nc1c2c(nn1-c1ccc(C)cc1)CS(=O)(=O)C2,-1.32%
17,O=C(CCCNS(=O)(=O)c1cccc2nsnc12)NCCN1CCN(c2ccccc2F)CC1,-4.37%
18,CC(C)Oc1ccc(CC(=O)NNC(=S)Nc2ccc(Br)cc2)cc1,-3.17%
19,C=CCOc1ccccc1/C=N/NC(=O)Cc1ccccc1,9.84%
20,COc1ccccc1N1N=C(c2cccs2)CC1c1ccccc1 (centres undefined),6.34%

row,Compound,max response
1,CCOC(=O)CC1COCCN1C(=O)c1cc(COc2ccc(F)c(F)c2)on1 (centres undefined),38.7% (active)
2,O=C(Nc1cccc(-c2cccc(Cl)c2)c1)C1CCN(C2CCC2)CC1,-5.18%
3,COCCCNC(=O)C1CC(=O)N(CCc2ccc(F)cc2)C1 (centres undefined),-0.645%
4,Cc1cc(C)n(CCC(=O)N2CCN(S(=O)(=O)c3ccc(C)c(C)c3)CC2)n1,-4.77%
5,COc1ccc(OC)c(NC(=O)c2ccc3c(c2)C(=O)N(c2ccc(OC(C)=O)cc2)C3=O)c1,2.74%
6,CCOC(=O)c1ccc(NC(=O)c2cccnc2)cc1,38.1% (active)
7,COc1cccc2sc(NNC(=O)c3nc4ccccc4s3)nc12,12.4%
8,CCCc1cc(=O)oc2c(C)c(OCC(=O)N3CCC(C(=O)O)CC3)ccc12,-2.94%
9,C=Cc1ccc(C(=O)N2CCCC(CCC(=O)N3CCN(c4ccccn4)CC3)C2)cc1 (centres undefined),-3.56%
10,Cc1cccn2c(CN(C)C3CCCc4ccccc43)c(C(=O)N3CCOCC3)nc12 (centres undefined),-3.53%
11,CCOC(=O)c1ccc(NNC(C)=O)c([N+](=O)[O-])c1,16.3%
12,Cc1cccc(C2=N/C(=C/c3cccs3)C(=O)O2)c1,29.6% (active)
13,CC(C)(C)C1CCC(=NNC(=O)c2cc(-c3ccccc3)n[nH]2)CC1 (centres undefined),5.64%
14,Cc1c(Cl)cccc1NC(=S)NCc1ccc2c(c1)OCO2,-1.28%
15,c1ccc(-c2noc(-c3cccs3)n2)nc1,17.4% (active)
16,Cc1cc(C)cc(C(=O)NC(=S)Nc2ccc3[nH]c(=O)[nH]c3c2)c1,-3.08%
17,COC(=O)c1ccc(CNC(=O)C2CCC(=O)N(Cc3cccc(F)c3)C2)cc1 (centres undefined),0.912%
18,CN(C(=O)c1cccc([N+](=O)[O-])c1)c1ccccc1C(=O)NCc1ccccc1,-2.25%
19,CC1CCN(CCCn2c(SCC(=O)NC3CCCC3)nc3ccccc3c2=O)CC1,-1.13%
